How the values were obtained:
Assay in all cases: PBM binding z-score (relative to random genomic background probes); higher = stronger binding; sequences stand for … in GC…GCGATTGACAGCGTAGAATGAAGG
[1] = tested on: FXR:RXRa (NR concentration 270 nM, RXRa partner concentration 90 nM)
In short: (§1)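 On custom Agilent 4×180K arrays, double-stranded probes with 34-nt variable regions carried direct-repeat seeds, single-nucleotide variants, half-site ablations or random human genomic background. Ligand-free nuclear receptor dimers were applied for 1 h, and binding was read with antibodies against each partner (one per run). Binding z-scores come from regression-normalized fluorescence, with the random background probes as reference.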

[2] = tested on: LXRa:RXRa (NR concentration 270 nM, RXRa partner concentration 90 nM)
In short: as §1

[3] = tested on: LXRa homodimer (NR concentration 270 nM)
In short: as §1

[4] = tested on: LXRb:RXRa (NR concentration 270 nM, RXRa partner concentration 90 nM)
In short: as §1

[5] = tested on: LXRb homodimer (NR concentration 270 nM)
In short: as §1

[6] = tested on: PPARa:RXRa (NR concentration 270 nM, RXRa partner concentration 90 nM)
In short: as §1

[7] = tested on: PPARg:RXRa (NR concentration 180 nM, RXRa partner concentration 90 nM)
In short: as §1

[8] = tested on: PPARg:RXRa 270nM:90nM, anti-RXR (NR concentration 270 nM, RXRa partner concentration 90 nM)
In short: as §1

[9] = tested on: PPARg:RXRa 30nM:10nM, anti-RXR (NR concentration 30 nM, RXRa partner concentration 10 nM)
In short: as §1

[10] = tested on: PPARg:RXRa 90nM:30nM, anti-RXR (NR concentration 90 nM, RXRa partner concentration 30 nM)
In short: as §1

| Sequence | PBM binding z-score [1] | PBM binding z-score [2] | PBM binding z-score [3] | PBM binding z-score [4] | PBM binding z-score [5] | PBM binding z-score [6] | PBM binding z-score [7] | PBM binding z-score [8] | PBM binding z-score [9] | PBM binding z-score [10] |
| --- | --- | --- | --- | --- | --- | --- | --- | --- | --- | --- |
| GGAACGTGGGCAAGTTGATAGCAGAGTTTGATGG | -0.957 | -0.763 | -0.666 | -0.678 | -0.982 | -0.579 | 0.382 | -0.458 | -0.337 | -0.422 |
| TGAATGAGGTTATAAGATCAGGGAGCGTTGCAAA | 1.22 | 1.19 | -0.626 | 0.707 | -0.471 | 2.63 | 1.63 | 1.91 | 0.643 | 1.55 |
| ATCTCTAGGTAACCACGTTCAGTGAATGCCGAAC | -0.0584 | -0.141 | 0.335 | -0.0295 | 0.814 | 0.308 | 0.571 | 0.503 | 0.0771 | 0.0954 |
| CCTATGAGTTGACCATAAGGGCAACCGAAGCTCG | 0.925 | 0.669 | -0.0503 | 0.247 | 0.184 | 0.685 | 0.512 | 0.342 | -0.144 | -0.218 |
| TCTTGTAGATCTATAGAGGTTAAGAAAGTGCGCT | 0.449 | 3.17 | 0.171 | 1.78 | -0.194 | 1.81 | 0.274 | 1.62 | 2.58 | 2.23 |
| GGAACGAGAGCAAGTTGATAGCAGAGTTTGATGG | -0.63 | -0.766 | -0.719 | -0.852 | -1.03 | -0.523 | 0.39 | -0.573 | -0.225 | -0.721 |
| GCTCCGAGGACAAGGTCAGAGCTTTGTCCGTAGA | 1.79 | 1.33 | -0.653 | 1.05 | -1.37 | 2.23 | 0.168 | 1.15 | -0.379 | 0.299 |
| CCGACTGGGGCAGAAAGGTTACCATTCCATCCGG | 0.282 | 0.271 | -0.165 | 0.84 | -1.08 | 1.93 | 1.48 | 2.66 | 0.414 | 2.13 |
| CTCGAAAGGTCGTTTGAGGTGAGTATACGGATAA | 6.16 | 4.77 | 0.74 | 3.96 | 1.09 | 4.99 | 2.46 | 3.47 | 1.38 | 2.14 |
| TAGCCTAGGTCATTGGGCCAGTATGGTACGCATC | 4.05 | 3.25 | 0.37 | 2.07 | 0.231 | 3.63 | 3.54 | 3.7 | 0.478 | 2.47 |
| CCTTACGGGTCACGCCAGGTTATAGCATCGGAGT | 6.4 | 6.03 | 0.573 | 4.1 | -0.0774 | 5.57 | 6.03 | 6.08 | 2.72 | 4.76 |
| CAAACTAGGTCACAGAGGTGAAAGTCCGTGCGTA | 5.7 | 4.38 | 0.932 | 3.33 | 0.56 | 5.82 | 9.16 | 7.57 | 5.73 | 7.6 |
| CGTCCAAGGTCAATGCTATGTCAGTGAAAGCATT | 6.33 | 4.8 | 0.645 | 3.67 | 0.692 | 4.99 | 3.66 | 4.41 | 1.02 | 2.95 |
| ATCTCTAGGTAAAGTTCAGTTAAAGATCGATAGA | 1.31 | 2.28 | 1.98 | 1.67 | 1.22 | 2.39 | 3.27 | 4.32 | 2.38 | 3.95 |
| TCTTGTAGATCAATAGAGGTTAAGAAAGTGCGCT | 0.723 | 3.4 | 0.589 | 1.83 | -0.158 | 1.8 | -0.124 | 1.46 | 2.83 | 2.18 |
| TCATATAGGTAATACAGGTGCAAGTCGGCATCTA | 0.658 | 1.85 | 0.544 | 0.742 | 0.358 | 1.45 | 1.07 | 2.35 | 3.75 | 3.08 |
| CCTTACGGGTCTCGAGGTTATAGCACGACGAGCG | 0.0293 | 0.421 | -0.197 | 0.31 | -0.922 | 1.15 | 0.785 | 0.313 | -0.359 | -0.392 |
| CGAACTTGGTCATCCAGGACAGTGAATACATTGA | 0.205 | -0.0973 | -0.0371 | -0.13 | -0.606 | 0.208 | 0.624 | -0.0338 | 0.133 | -0.228 |
| ATCTCTAGGTAACAAGTACAGTGAAAGAGAGGAC | 0.404 | 0.297 | 0.245 | -0.0374 | 0.894 | 0.308 | 1.33 | 1.36 | 0.696 | 1.02 |
| TCTTGTATATCAATAGAGGTTAAGAAAGTGCGCT | 0.889 | 3.66 | 0.646 | 1.74 | 0.472 | 1.77 | 0.559 | 1.69 | 3.02 | 2.45 |
| CCTGCTAGGTCATGGGCAGCTAATCTACAGTATG | 4.12 | 2.55 | -0.0623 | 1.29 | -0.864 | 3.72 | 2.82 | 3.2 | 0.94 | 1.97 |
| GCTTACGGGTCAAAGGTTATAGCGTGAATAGAAT | 7.45 | 5.66 | 0.631 | 5.61 | 0.387 | 6.97 | 11 | 9.25 | 9.52 | 9.99 |
| ATATGTAGGTTATCGGGTCAATCAGTTTGCGCAT | 3.33 | 3.31 | 1.36 | 2.99 | 1.1 | 4.99 | 7.6 | 6.41 | 3.84 | 5.93 |

From the supplement of paper PMC6555819
